Test results reported in the supplement of paper PMC10732440.
± gives the standard deviation of the averaged measurements.

System: Caenorhabditis elegans N2 infected with Nematocida parisii ERTm1
Assay: progeny production relative to DMSO uninfected control; higher = more progeny despite microsporidia infection (inhibition of infection with low host toxicity)
Details: infection time 6 days
In short: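 Wild-type C. elegans L1 larvae, synchronised by bleaching, were added at 100 per well to 96-well plates containing K-medium, E. coli OP50 and 15,000 N. parisii spores/μL, and compound was pinned in to 100 μM or 40 μM in 1% DMSO. The plates were shaken at 21°C for 6 days, after which worms were stained with Rose Bengal, scanned on a flatbed scanner and counted using WorMachine. Each compound and dose was run three times. Progeny production is expressed as a percentage of wells with vehicle but no spores, averaged over the replicates.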

Structure (SMILES)	progeny production (40 µM) [%]	progeny production (100 µM) [%]
CCNC(=O)Nc1cc2c(-c3ccnc(C)c3)ccc(CNC(=O)OC)c2cn1	4.61 ± 1.9	17.2 ± 9.9
CC(C)(C)c1ccc(C(=O)NC(=O)N2CCCc3ccccc32)cc1	4.23 ± 2.6	22.1 ± 18
CC[C@H](CO)Nc1nc(NCc2ccccc2)c2ncn(C(C)C)c2n1	4.15 ± 1.7	13.5 ± 9.8
Cc1cc(C2CCCCC2)n(O)c(=O)c1	5.34 ± 2.3	33 ± 36
COc1cc(C2C3=C(CC(C)(C)CC3=O)Nc3ccccc3N2C(C)=O)ccc1OCc1ccccc1 (stereo not given)	2.3 ± 0.93	15.1 ± 15
O=C(O)[C@H]1C2CCC(CC2)[C@@H]1Nc1nc(-c2c[nH]c3ncc(F)cc23)ncc1F	8.03 ± 4.7	14.2 ± 12
NCCCc1ccccc1C(=O)Nc1ncc([N+](=O)O)s1	3.03 ± 1.9	25.2 ± 31
CC(C)Oc1ccc(-c2nc(-c3cccc4c3CC[C@@H]4NCCO)no2)cc1C#N	3.24 ± 0.4	4.7 ± 2.8
O=[N+]([O-])c1cn2c(n1)OC[C@@H](OCc1ccc(OC(F)(F)F)cc1)C2	7.03 ± 0.77	11.4 ± 5.1
O=S(=O)(NCB(O)O)c1ccc(-c2nnn[nH]2)cc1C(F)(F)F	7.63 ± 2.6	22.1 ± 6.9
Cc1nc(-c2ccc(C3N(C)c4ccc(F)cc4C(=O)N3c3ccccc3)s2)cs1 (stereo not given)	3.69 ± 1.5	6.47 ± 4.9
C[C@H](Cn1cnc2c(N)ncnc21)OCP(=O)(O)O	6.28 ± 6.8	17.4 ± 6
NC[C@H]1OB(O)c2c(OCCCO)cccc21	4.23 ± 2.7	6.44 ± 4.8
Cc1nc(Nc2ccc(F)cc2)nc(N2CCc3ccccc3C2C)c1C (stereo not given)	2.7 ± 0.53	20.9 ± 25
CCOC(=O)N1CCN(c2ccc(Cl)cc2)CC1	4.15 ± 1.7	12.1 ± 18
Cc1c(CN(C)C(=O)/C=C/c2cnc3c(c2)C(C)(C)C(=O)N3)oc2ccccc12	6.13 ± 3.2	20.6 ± 20
CCCCCOc1ccc(/C=C2\Oc3c(ccc(O)c3O)C2=O)c(O)c1	2.87 ± 0.23	11.2 ± 7
c1cc(CN2CCCNCCNCCCNCC2)ccc1CN1CCCNCCNCCCNCC1	2.33 ± 1	9.51 ± 8.6
CC(C)(C)c1cc(CCC(=O)N2CCC2)cc(C(C)(C)C)c1O	5.76 ± 2.7	14.4 ± 8.6
NC(=O)C(c1ccccc1)(c1ccccc1)[C@H]1CCCN(CCc2ccc3c(c2)CCO3)C1	7.34 ± 0.47	15.2 ± 18

Structure (SMILES)	progeny production (40 µM) [%]	progeny production (100 µM) [%]
Nc1nc2c(ncn2COCCO)c(=O)[nH]1	6.44 ± 2.2	8.34 ± 8.3
Cc1ncc([N+](=O)[O-])n1CC(O)CN1CCOCC1 (stereo not given)	9.17 ± 4.5	12.3 ± 8.3
C=CCc1cc(Cc2cnc(N)nc2N)cc(OC)c1O	3.9 ± 1.6	12.4 ± 5.1
O=C(O)C[C@H]1CC[C@H](c2ccc(-c3ccc(Nc4ccc(C(F)(F)F)nc4)cn3)cc2)CC1	4.2 ± 3.2	10.5 ± 6.4
Fc1ccc(-c2nc(-c3c[nH]c4ccc(Br)cc34)[nH]c2-c2ccc(F)cc2)cc1	3.87 ± 1.5	6.81 ± 2.8
CC1(C)Cc2c(C#N)c(SCCc3ccccc3)nc(N3CCOCC3)c2CO1	3.65 ± 0.7	18.8 ± 15
C=C(C)[C@@H]1CC[C@]2(C(=O)O)CC[C@]3(C)[C@H](CC[C@@H]4[C@@]5(C)CC[C@H](O)C(C)(C)[C@@H]5CC[C@]43C)[C@@H]12	6.56 ± 0.21	9.57 ± 2
NC(=O)[C@@H]1CC[C@@H]2CN1C(=O)N2OS(=O)(=O)O	8.69 ± 1.4	22.2 ± 16
N#CCN1C(=O)COc2cc(F)c(N3C(=O)c4ccccc4C3=O)cc21	3.98 ± 0.99	15.2 ± 12
O=S(=O)(Nc1ccc(-n2cccc2)cc1)c1ccc(Cl)c(Cl)c1	6.12 ± 3.2	35.7 ± 29
O=C(Nc1ccc(-c2ccccc2)cc1)C1=C(O)C(Cc2ccccc2)OC1=O (stereo not given)	5.44 ± 3.9	6.02 ± 4.2
COc1ccc2sc3c(c2c1)NC(C)CNC3=O (stereo not given)	7.35 ± 2.7	29.9 ± 22
CC(C)/N=c1\cc2n(-c3ccc(Cl)cc3)c3ccccc3nc-2cc1Nc1ccc(Cl)cc1	5.08 ± 1.9	9.5 ± 7.2
C[C@H]1CC[C@@]2(O)C(C)(C)[C@@H]3CC[C@@]2(C)[C@H]1C3	6.77 ± 4.3	7.52 ± 7.7
O=C(Nc1ccccc1C(=O)O)c1cccc(Oc2ccccc2)c1	3.52 ± 1.3	16.2 ± 14
CC(C)c1ccc(COc2cccc(-c3cc([S+](C)[O-])c(C#N)c(=O)[nH]3)c2)cc1 (stereo not given)	2.96 ± 1.6	21.4 ± 25
CCOC(=O)Nc1cc(NC(C)CC(C)CN(CC)CC)c2nc(-c3ccccc3)c(-c3ccccc3)nc2n1 (stereo not given)	2.55 ± 1	13.3 ± 9.8
COC(=O)Nc1nc2cc(Sc3ccccc3)ccc2[nH]1	7.64 ± 3.1	29.3 ± 18
O=P(O)(O)C(CCCc1cccc(Oc2ccccc2)c1)S(=O)(=O)O (stereo not given)	5.45 ± 0.36	8.22 ± 4.1
Nc1ccc(-c2nc3cc(C(F)(F)F)ccc3n2C23CC4CC(CC(C4)C2)C3)cc1	5.81 ± 2.1	17 ± 6
